Publication PMC12136788
Substitutions are numbered along the chain they refer to. Over roughly 5,800 sequences, “enrichment r” has its median near 0.54; the highest 2% begin near 16. The list comes from a sample in which the highest values are over-represented; it also holds similar and randomly drawn sequences.

B1: chr12:2800410:2800520:+|CDS|ENSG00000004478|unk|total|mutant (ssRNA)
RNA: GGGAGUUCUACAGUCCGACGAUCAAAUACAAGCAAGCUUUACUACAGUAUAAGAAGAUCGUGUCUUGGCUGGAAUAUGAGUCCCGUUUUUCCAAUGAGGAAGCACAGAAAGCACAGGCCCUUCGACUGGCCUCUCACCUCAACCAACAGAGGAUUGAGCAUCA
B2: chr11:46743636:46743700:-|3pUTR|ENSG00000175216|msi1_unk|total|mutant (ssRNA)
RNA: GGGAGUUCUACAGUCCGACGAUCUUGUAAAAUUGUCCUAAUCUUUCCCCGCUUUUUAACCGUUAAUAUCCGAAACUCUUUAACCGUUUUCCUUUCAGUUUGUGAGCUCUUCUCUGUCGCCCUGAAGGGUCACUGUAUUCUGUACAACAGAGGAUUGAGCAUCA
B3: chr2:166409664:166409935:-|three_prime_utr|ENSG00000136546|control|control|control (ssRNA)
RNA: GGGAGUUCUACAGUCCGACGAUCUGUGGUAACAAGCCAAGCUUUUAAUGUCAUUGUUAUGGUUCUUAUAUGUUUCCAAGCAAUAGCCAUGAUGAUAGACACUGAUGUUCAGAGUCUACAAAUGUCCAUUGCUCUCUACUGGAUCAACAGAGGAUUGAGCAUCA
B4: ENSG00000070961:be:win_5601|3pUTR|ENSG00000070961|bound_else_gene|NA|bound_elsewhere_windowed (ssRNA)
RNA: GGGAGUUCUACAGUCCGACGAUCGAGGUAGCAUGAUAUGCUGGAAAGCAUAUUAGACUAGGAGUCAAGACCUGGUUUCUAGUCUUGGUUUUGCCAUUAAUGUGCUGCAUGAUCUUGGGAAAAUCAUUUACCCUAAAUAAGGGUCAACAGAGGAUUGAGCAUCA
B5: chr19:7961171:7961272:-|3pUTR|ENSG00000066044|msi1|FALSE|unique (ssRNA)
RNA: GGGAGUUCUACAGUCCGACGAUCGGCGGGAUUCCCGCUUCUGAAACUCCCCCUGGAGUCUCACUCCCACACAUGCCCAUAGCUAGCAUUCAACAGAGAACUCUGUCUUAAGCUUCAACUGUGAAAAUGAUGACGGGCUUGUAGCAACAGAGGAUUGAGCAUCA
B6: chr8:52110837:52113338:-|three_prime_utr|ENSG00000147488|control|control|control (ssRNA)
RNA: GGGAGUUCUACAGUCCGACGAUCCCCCGGAAUGCAAAGCUCUACUGGAAAGUAUCAAACAGGCAGUGAAGGGUAUCCAUGUGUAGGAUCACAGCGCUGCCGGGCAACAGAAGUUACCAACAGCAGUAAACUCCAGAUGGAUCUCAACAGAGGAUUGAGCAUCA
B7: ENSG00000107863:be:win_4051|CDS|ENSG00000107863|bound_else_gene|NA|bound_elsewhere_windowed (ssRNA)
RNA: GGGAGUUCUACAGUCCGACGAUCGUGCAGGAGGAAAGCACAGUAGACUCCCAGCCAGUGCCAAACAUAGAUCAUUUACUCACCAACAUUGGAAGGACAGGAGUCUCCCCAGGAGAUGUAUCAGAUUCAGCUACUAGUGACUCACAACAGAGGAUUGAGCAUCA
B8: ENSG00000107863:be:win_5501|CDS|ENSG00000107863|bound_else_gene|NA|bound_elsewhere_windowed (ssRNA)
RNA: GGGAGUUCUACAGUCCGACGAUCCUGUAAACCGGUUAAAACCAAAAUGCUCAGCCCAGGACCUUUCCAUCUCAGACUGGCUGGCCAGGGAACGCCUACGCACCAGUACCUCUGACCUUAGCAGAGGAGAAAUCGGAGAUCCCCCAACAGAGGAUUGAGCAUCA
B9: chr3:15254852:15254953:-|3pUTR|ENSG00000131370|msi1|FALSE|unique (ssRNA)
RNA: GGGAGUUCUACAGUCCGACGAUCAAACUGUUAAUUCUGUCACAGCCUGUAUAUUUUAGUCAUUUGUAAAUCUCUUCAUACAAUAGUGACUUCUUUUUUGACUGAUACAGUAUCUUAAUUACAAGGUUAUUUUGUACUUGUCUUCAACAGAGGAUUGAGCAUCA
B10: chr10:117282838:117282939:-|3pUTR|ENSG00000165650|unk|FALSE|bound_elsewhere (ssRNA)
RNA: GGGAGUUCUACAGUCCGACGAUCCCCCUUGUGUUAUUUUUCUUCCUCUUGGUUUUUGAAUUAGUGUUAAAUAGAAUACUGUCUAGAUUCUUAAAAUAUUUUCAUUUCCAUCAUGGUUAUAACAAAUUUGCUGCAUGCCCAAACCAACAGAGGAUUGAGCAUCA
B11: chr5:113594843:113594944:+|3pUTR|ENSG00000047188|msi1|FALSE|bound_elsewhere (ssRNA)
RNA: GGGAGUUCUACAGUCCGACGAUCCAACAUAAAAUCUUGAGAACCUUCUACUUUCUCUGGGAAAGCAUUAUAUAGUGGUGCAUUAGUUUAGAAAGUCAGCUAUGAUUUUGCCUAUAGUUCUAGUUAUUAGCUUUGGGGUUUUCUCAACAGAGGAUUGAGCAUCA
B12: chr2:216672374:216672548:-|3pUTR|ENSG00000115461|msi1|FALSE|unique (ssRNA)
RNA: GGGAGUUCUACAGUCCGACGAUCUUUUUCUUUUUUUUUUUGAAGACAGCAAUAACCACAGUACAUAUUACUGUAGUUCUCUAUAGUUUUACAUACAUUCAUACCAUAACUCUGUUCUCUCCUCUUUUUUGUUUUCAACUUUAACAACAGAGGAUUGAGCAUCA
B13: chr10:30313878:30313980:-|CDS|ENSG00000107951|unk|FALSE|unique (ssRNA)
RNA: GGGAGUUCUACAGUCCGACGAUCUGUUUUUAUAUUUAAGCCCUUCAUGUACUUACUCAUUUUUUCUUCUGUGUAAUAAUCUAUAGGGAAGGGAGCAAAACAAACCUGAUUCUUCUCCUCUGUACAUUCAGAAUCCAUUUGAAACAACAGAGGAUUGAGCAUCA
B14: chr10:16593140:16593241:-|3pUTR|ENSG00000148484|unk|FALSE|unique (ssRNA)
RNA: GGGAGUUCUACAGUCCGACGAUCUUAUUUUUCUUUUCACUCUCUUUCUAAUGCUUCCCACCUUACCUUUUAGAUUCUUUUGCUAGGUGGGAGAUUGUUAUAAGGUCUUUAAACCAUUUCCAUUUGUUUCUUUAACAUUACCAACAACAGAGGAUUGAGCAUCA
B15: ENSG00000165219:stop:overlap|stop_codon|ENSG00000165219|stop_codon|NA|stop_codon (ssRNA)
RNA: GGGAGUUCUACAGUCCGACGAUCUACCUAUAGGUAAAGAGAAUUUCUCGUAUUGGAGCUUUCUCUUAAAUCUAAUAUUUCAUUAGCCUUUGUUAUUGCUGAGUGUUUUGGAACAUAUGUUUAAGUACUUGGGAAAGUCUUUCUCAACAGAGGAUUGAGCAUCA
B16: chr7:123541454:123541562:-|3pUTR|ENSG00000128609|unk|FALSE|unique (ssRNA)
RNA: GGGAGUUCUACAGUCCGACGAUCUCCAUAGUGUCAUUUUAUUUUAGUCAUUAUUGAAUUAUACCAUUUACUCUGUUUUCUUAUAGUCUUAAUUUUAUUAUAUUUUGUUGUUACUGUAUUAUAUUUGAAAACCUUCAAAUUAGACAACAGAGGAUUGAGCAUCA
B17: chr1:93361585:93361687:+|3pUTR|ENSG00000117505|unk|total|mutant (ssRNA)
RNA: GGGAGUUCUACAGUCCGACGAUCUUUAACUUGCCGUUACCGUUUACUUAUUGUUUUCCGAAUUACUUUUACAUUUUCCCAACCCGAUGGCCCCGAGUCCAACAUUACCUUUUGAGAUGACAUUAUUGUCUCCAUAAUUGAGUGCAACAGAGGAUUGAGCAUCA
B18: chr2:216672374:216672548:-|3pUTR|ENSG00000115461|msi1|total|mutant (ssRNA)
RNA: B12 RNA with U73C, A74C, U83C, A84C
B19: chr5:113594843:113594944:+|3pUTR|ENSG00000047188|msi1|total|mutant (ssRNA)
RNA: GGGAGUUCUACAGUCCGACGAUCCAACAUAAAAUCUUGAGAACCUUCUACUUUCUCUGGGAAAGCAUUAUACCGUGGUGCAUCCGUUCCGAAAGUCAGCUAUGAUUUUGCCUACCGUUCCCGUUAUCCGCUUUGGGGUUUUCUCAACAGAGGAUUGAGCAUCA
B20: chr1:93361585:93361687:+|3pUTR|ENSG00000117505|unk|FALSE|unique (ssRNA)
RNA: B17 RNA with C33U, C34A, C39U, C40A, C57U, C58A, C83U, C84A, C92U, C93A

These binders were tested against MSI1 full-length (mouse, UniProt Q61474 1-362) (assay: nsRBNS (natural sequence RNA bind-n-seq); RBNS binding buffer (assumed for nsRBNS): 25 mM Tris pH 7.5, 150 mM KCl, 3 mM MgCl2, 0.01% Triton X-100, 500 ug/ml BSA, 20 U/ml SUPERase-In, 4 C; UNK is unkempt and MSI1 is Musashi-1; names of the RNAs are library labels; protein concentration not given here; high values mean tight binding).
Sequence of MSI1 full-length (Q61474 whole entry): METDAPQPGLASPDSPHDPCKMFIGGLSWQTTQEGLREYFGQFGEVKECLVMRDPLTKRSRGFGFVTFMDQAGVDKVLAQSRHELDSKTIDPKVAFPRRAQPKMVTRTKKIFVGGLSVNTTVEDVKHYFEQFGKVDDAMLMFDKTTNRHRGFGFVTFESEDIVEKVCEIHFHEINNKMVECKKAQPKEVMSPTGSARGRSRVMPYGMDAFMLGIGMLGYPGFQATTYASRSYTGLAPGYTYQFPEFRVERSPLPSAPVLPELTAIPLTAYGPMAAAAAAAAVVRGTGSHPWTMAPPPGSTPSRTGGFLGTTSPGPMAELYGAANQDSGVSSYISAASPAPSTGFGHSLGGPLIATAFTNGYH

Binder	binding signal
B1	0.381 enrichment R
B2	0.866 enrichment R
B3	0.263 enrichment R
B4	0.263 enrichment R
B5	0.313 enrichment R
B6	0.319 enrichment R
B7	1.93 enrichment R
B8	0.497 enrichment R
B9	0.848 enrichment R
B10	3.9 enrichment R
B11	31.3 enrichment R
B12	21.2 enrichment R
B13	1.04 enrichment R
B14	10.5 enrichment R
B15	1.03 enrichment R
B16	42.9 enrichment R
B17	1.55 enrichment R
B18	7.36 enrichment R
B19	0.394 enrichment R
B20	56.8 enrichment R
